These results are taken from PubChem BioAssay (Tox21).

Unmarked numbers belong to inactive results. Inconclusive results are not listed. The source made the active and inactive calls. Unless noted, calls come from the whole dose curve; as a rule, active = well fitted curve in the direction sought with a large enough effect in the repeat runs; inconclusive = weak or mixed curves; inactive = no such curve, though single readings can be large; an effect the other way counts as inactive or inconclusive.

Test [1] in a line: qHTS assay to identify small molecule antagonists of the estrogen related receptor signaling pathway with the pleiotropic PPARgamma coactivator (PGC) from Tox21 10K library - cell viability counter screen (AID 1224840; active = well fitted cell-killing curve with a large enough effect in the repeat runs, not every such curve was filed as active; note: % is set by controls: 0 for no effect and ±100 for the full control effect; nearly all actives have a fitted effect of over 40% in size). In outline:
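Fluorescence read-out of CellTiter-Fluor viability reagent, added after cells had been exposed to compound in DMSO for 17.5 h at 37 C; 30 min development at 37 C/5% CO2. Cells: PGC/ERR line, 2,000/well.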

Test [2] is described as follows: qHTS assay to identify small molecule agonists of the hypoxia (HIF-1) signaling pathway - cell viability counter screen (AID 1224844; calls by dose curve; note: nearly all actives have a fitted effect of over 50% in size; note: potency is the fitted concentration of half-maximal effect). In outline: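 CellTiter-Glo luminescence read-out, 30 min RT, taken in the same wells as the beta-lactamase HRE reporter assay; HRE-bla ME-180 cells, 0.5% dialyzed FBS, 17 hr compound treatment at 37C, 5% CO2.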
A short description of test [3]: qHTS assay to identify small molecule agonists of H2AX (AID 1224845; active = well fitted activation curve with a large enough effect in the signal ratio in the repeat runs, not every such curve was filed as active; the % refers to the signal ratio; note: % is set by controls: 0 for no effect and ±100 for the full control effect). In outline:
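Phospho-H2AX Ser139 measured by HTRF (ex 320 nm; em 665 and 620 nm) after 24 hr antibody incubation. Compounds, 15 concentrations, 0.76% DMSO, were applied to CHO-K1 cells for 3hr at 37C before lysis.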
Background: In qHTS, concentration-response curves come from the screen itself.

Test [4] in a line: qHTS assay to identify small molecule agonists of the hypoxia (HIF-1) signaling pathway (AID 1224846; active = well fitted activation curve with a large enough effect in the signal ratio in the repeat runs, not every such curve was filed as active; the % refers to the signal ratio; note: % is set by controls: 0 for no effect and ±100 for the full control effect). In outline: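 Beta-lactamase FRET read-out (CCF4-AM substrate) from ME-180 cells carrying an HRE-driven bla reporter, after 17 hrs compound exposure at 37C/5% CO2. Cells were seeded at 2,000 per well in 0.5% dialyzed FBS medium and preincubated 5 hrs.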
The nature of test [5]: qHTS assay to identify small molecule agonists of H2AX - cell viability counter screen (AID 1224847; calls by dose curve; note: nearly all actives have a fitted effect of over 30% in size; note: potency is the fitted concentration of half-maximal effect). In outline: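 We seed wild-type CHO-K1 cells overnight, treat them for 3 hr at 37C with compounds in 15-concentration series, and quantify remaining viability by CellTiter-Glo luminescence.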
A short description of test [6]: qHTS RealTime-Glo MT Cell Viability Assay in HepG2 cells - 24 hour (AID 1224867). Note: nearly all actives have a fitted effect of over 50% in size. Note: potency is the fitted concentration of half-maximal effect. In outline:
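Real-time, nonlytic viability: 600 HepG2 cells/well mixed with NanoLuc enzyme plus prosubstrate; 5 h settle, compound (DMSO) added by pintool; luminescence monitored over 40 h at 37 C.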

Test [7] can be described thus: qHTS RealTime-Glo MT Cell Viability Assay in HEK293 cells - 32 hour (AID 1224868). Note: nearly all actives have a fitted effect of over 50% in size. Note: potency is the fitted concentration of half-maximal effect. In outline:
(§1)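 Cells + reagent dispensed (600 cells/well, HEK293) → 5 h at 37 C/5% CO2 → 23 nL compound in DMSO pinned → 40 h at 37 C → luminescence read at 0, 8, 16, 24, 32, 40 h.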

A short description of test [8]: A CellTox Green Cytotoxicity Assay to monitor cytotoxicity in HEK293 cells - 0 hour (AID 1224869). Note: % is set by controls: 0 for no effect and ±100 for the full control effect; nearly all actives have a fitted effect of over 50% in size. In outline:
(§2)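 Read-out: fluorescence of a cell-impermeant cyanine dye staining DNA of dead cells, proportional to cytotoxicity. HEK293, 600 cells/well with reagent, compound (23 nL DMSO) added after 5 h; reads at 0, 8, 16, 24, 32, 40 h.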

Test [9] in a line: qHTS RealTime-Glo MT Cell Viability Assay in HepG2 cells - 40 hour (AID 1224870). Note: nearly all actives have a fitted effect of over 50% in size. Note: potency is the fitted concentration of half-maximal effect. In outline:
(§3)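 Real-time viability: cells seeded at 600 per well together with NanoLuc and cell-permeant prosubstrate, compounds added after 5 h incubation. Luminescence tracked at 0, 8, 16, 24, 32 and 40 h of exposure.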

Test [10] in a line: qHTS RealTime-Glo MT Cell Viability Assay in HepG2 cells - 8 hour (AID 1224873). Note: nearly all actives have a fitted effect of over 55% in size. Note: potency is the fitted concentration of half-maximal effect. In outline:
as §3

The nature of test [11]: qHTS RealTime-Glo MT Cell Viability Assay in HEK293 cells - 40 hour (AID 1224874). For max response: % is set by controls: 0 for no effect and ±100 for the full control effect. Note: nearly all actives have a fitted effect of over 50% in size. Note: potency is the fitted concentration of half-maximal effect. Conditions: RealTime-Glo luminescence; max response: hits give low values. In outline:
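Luminescence readout at each listed time point; HEK293, 600 cells/well, RealTime-Glo MT reagent added with cells; compounds pinned (23 nL in DMSO) after 5 h at 37 C; continuous culture at 37 C.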

Test [12] is described as follows: A CellTox Green Cytotoxicity Assay to monitor cytotoxicity in HEK293 cells - 24 hour (AID 1224875). Note: nearly all actives have a fitted effect of over 45% in size. Note: potency is the fitted concentration of half-maximal effect. In outline:
as §2

The nature of test [13]: A CellTox Green Cytotoxicity Assay to monitor cytotoxicity in HepG2 cells - 16 hour (AID 1224876). Note: nearly all actives have a fitted effect of over 45% in size. Note: potency is the fitted concentration of half-maximal effect. In outline: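 HepG2, 600 cells/well premixed w/ CellTox Green; 5 h settle, 37 C/5% CO2; pintool cpd add (DMSO); 37 C, 40 h; fluorescence read at 0, 8, 16, 24, 32, 40 h.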
Test [14] is described as follows: A CellTox Green Cytotoxicity Assay to monitor cytotoxicity in HEK293 cells - 40 hour (AID 1224871). Note: nearly all actives have a fitted effect of over 45% in size. Note: potency is the fitted concentration of half-maximal effect. In outline: as §2
Test [15] is described as follows: qHTS RealTime-Glo MT Cell Viability Assay in HEK293 cells - 16 hour (AID 1224872). Note: nearly all actives have a fitted effect of over 50% in size. Note: potency is the fitted concentration of half-maximal effect. In outline:
as §1

The target of test [16] is Thyrotropin receptor (Homo sapiens) (UniProt P16473). As to the kind of experiment: qHTS assay to identify small molecule agonists of the thyroid stimulating hormone receptor (TSHR) signaling pathway (AID 1224843; calls by dose curve; note: % is set by controls: 0 for no effect and ±100 for the full control effect; nearly all actives have a fitted effect of over 45% in size). In outline: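 Agonist activity read as cAMP rise via d2/cryptate HTRF competition, 1 h room-temperature detection, in HEK293 cells expressing TSHR. Fifteen-point titrations, each run in triplicate, with a 30 min room-temperature incubation beforehand.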
Thyrotropin receptor (Homo sapiens), sequence (P16473 whole entry, looked up): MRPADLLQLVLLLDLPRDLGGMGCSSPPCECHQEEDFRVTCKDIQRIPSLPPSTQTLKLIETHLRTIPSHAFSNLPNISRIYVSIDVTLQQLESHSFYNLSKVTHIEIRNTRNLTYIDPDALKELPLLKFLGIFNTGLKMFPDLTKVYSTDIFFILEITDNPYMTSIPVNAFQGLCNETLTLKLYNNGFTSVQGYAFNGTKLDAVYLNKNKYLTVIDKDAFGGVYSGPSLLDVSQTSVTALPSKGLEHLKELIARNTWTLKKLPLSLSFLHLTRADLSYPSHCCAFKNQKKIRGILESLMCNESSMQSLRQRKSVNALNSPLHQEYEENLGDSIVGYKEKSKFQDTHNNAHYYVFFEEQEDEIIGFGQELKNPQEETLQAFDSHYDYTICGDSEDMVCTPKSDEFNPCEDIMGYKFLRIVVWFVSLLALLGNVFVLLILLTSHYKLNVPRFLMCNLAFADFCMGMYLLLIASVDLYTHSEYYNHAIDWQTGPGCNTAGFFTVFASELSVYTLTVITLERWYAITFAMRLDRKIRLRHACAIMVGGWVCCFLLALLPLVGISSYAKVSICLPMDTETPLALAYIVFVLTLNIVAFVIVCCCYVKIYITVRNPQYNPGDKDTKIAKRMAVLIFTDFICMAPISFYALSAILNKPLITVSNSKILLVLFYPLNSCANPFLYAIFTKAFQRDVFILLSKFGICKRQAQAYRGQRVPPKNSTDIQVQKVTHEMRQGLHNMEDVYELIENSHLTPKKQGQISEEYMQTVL

Test [17] in a line: qHTS assay to identify small molecule antagonists of the estrogen related receptor signaling pathway with the pleiotropic PPARgamma coactivator (PGC) from Tox21 10K library (AID 1224841; call rule not given here). In outline: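 Luminescence read-out (One-Glo luciferase reagent, 30 min at room temperature) from PGC/ERR cells exposed to DMSO-dissolved test compounds for 18 h at 37 C; cells, 2,000 per well, had been preincubated 6 h before compound transfer.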

Test [18] is described as follows: qHTS assay to identify small molecule agonists of the estrogen related receptor signaling pathway with the pleiotropic PPARgamma coactivator (PGC) from Tox21 10K library (AID 1224842). Note: % is set by controls: 0 for no effect and ±100 for the full control effect; nearly all actives have a fitted effect of over 15% in size. In outline: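 Luminescence from One-Glo (30 min, room temperature) measured after PGC/ERR cells had 18 h at 37 C with pinned compound (23 nL in DMSO). Cells had been seeded at 2,000 per well and pre-incubated 6 h.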

Test [19] in a line: qHTS assay to identify small molecule antagonists of the estrogen related receptor (ERR) signaling pathway from Tox21 library (AID 1224848). In outline: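 Luciferase luminescence (ONE-Glo, 30 min room temperature) was the read-out. Cells of the NTP-supplied ERR line, 2,000 per well, were given 6 h at 37 C before compound addition in DMSO and 18 h exposure at 37 C.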

With `Nc1ccc(Cl)c([N+](=O)[O-])c1`, the Potency result in test [1], in test [2], in test [3], in test [4], in [5] and in test [6] was “inactive” each time. The Potency entry in test [7], in test [8], in test [9], in [10], in test [12] and in test [13] was “inactive” throughout. In addition, in [11], the max response is -19.2%.
Turning to `CC(C=O)c1ccccc1` (stereo unspecified), the Potency result in [1], in test [2], in [3], in test [4], in [5] and in test [6] was “inactive” each time. Besides, the Potency entry in test [8], in [9], in [14], in test [15], in [10] and in test [12] was “inactive” throughout. The Potency entry in test [13] was “inactive”. The max response in [11] is -16.6%.
On to `CCCCCCCC/C=C\CCCCCCCC(=O)N(CCO)CCO`, for which the Potency result in test [1], in test [3], in test [6], in [8], in test [9] and in test [10] was “inactive” in each case. For the same molecule, the Potency result in test [13] was “inactive”. For the same molecule, the figures for the Potency in [5], in test [7] and in test [11] were 113 µM (active), 43.5 µM (active) and 43.5 µM (active), respectively.
With `CCCCCCCCCCCC(=O)Cl`, the Potency entry in test [1], in [16], in [3], in [4], in test [5] and in [6] was “inactive” in each case. The Potency entry in test [7], in test [9], in test [14], in test [10], in test [12] and in test [13] was “inactive” in each case. The max response in test [11] was 0.0053%.
On to `O=C(N[C@H](CO)[C@H](O)c1ccc([N+](=O)[O-])cc1)C(Cl)Cl`, for which the Potency result in test [1], in [2], in [3], in [5], in [6] and in test [8] was “inactive” in each case. Moreover, the Potency entry in [9], in [10], in test [12] and in [13] was “inactive” in each case.
Turning to `C/C(=C\c1ccc(C(=O)O)cc1)c1ccc2c(c1)C(C)(C)CCC2(C)C`, the Potency result in test [1], in test [16], in test [3], in [4], in test [5] and in [6] was “inactive” throughout. For the same molecule, the Potency entry in [7], in test [8], in test [9], in [14], in [10] and in [12] was “inactive” each time. Further, the Potency entry in test [13] was “inactive”. Also, in test [11], the max response is -17.3%.
As to `O=C1OC(=O)c2cc(-c3ccc4c(c3)C(=O)OC4=O)ccc21`, the Potency result in test [1], in test [2], in [3], in test [4], in test [5] and in [6] was “inactive” each time. The Potency result in [7], in test [8], in test [9], in test [14], in [10] and in test [12] was “inactive” each time. For the same molecule, the Potency result in test [13] is “inactive”. Also, the max response in test [11] is 0.595%.
As to `CC1=C(/C=C/C(C)=C/C=C/C(C)=C\C(=O)O)C(C)(C)CCC1`, the Potency entry in test [1], in test [3], in test [5], in [6], in test [8] and in [9] was “inactive” each time. The Potency entry in [15], in test [10] and in [13] was “inactive” throughout. The Potency in test [2] was 34.8 µM (active).
Consider `CCOC(=O)[C@H](C)O`, for which the Potency entry in test [1], in test [2], in [3], in test [4], in test [5] and in test [6] was “inactive” throughout. In addition, the Potency entry in test [7], in test [8], in test [9], in test [14], in test [10] and in test [12] was “inactive” in each case. In addition, in [13], the Potency entry was “inactive”. In addition, the max response in test [11] is 7.55%.
With `c1ccc(-c2nc3ccccc3[nH]2)cc1`, the Potency entry in test [1], in test [2], in test [3], in test [4], in test [6] and in test [8] was “inactive” each time. Also, the Potency result in test [9], in test [12] and in test [13] was “inactive” in each case. Also, the Potency in test [5] is 89.8 µM (active); in test [7], 34.7 µM (active); in test [15], 21.9 µM (active); in test [11], 21.9 µM (active).
Take `CC(C)=NNC(N)=S`: the Potency result in [1], in [2], in test [4], in test [5], in [6] and in test [7] was “inactive” in each case. The Potency result in [8], in test [9], in [14], in test [15], in [10] and in test [12] was “inactive” in each case. For the same molecule, the max response in [11] was 3.34%.
Consider `Nc1cc([N+](=O)[O-])cc(Cl)c1O`, for which the Potency entry in [1], in test [2], in test [4], in test [5], in test [6] and in [7] was “inactive” throughout. Moreover, the Potency entry in [8], in [9], in [14], in [15], in test [10] and in test [12] was “inactive” throughout. In addition, the Potency result in test [13] was “inactive”. For the same molecule, the max response in test [11] is -6.05%.
In the case of `C[C@H]1O[C@@H](O[C@H]2CC[C@@]3(C)[C@H](CC[C@@H]4[C@@H]3C[C@@H](O)[C@]3(C)[C@@H](C5=CC(=O)OC5)CC[C@]43O)C2)C[C@H](O)[C@@H]1O[C@H]1C[C@H](O)[C@H](O[C@H]2C[C@H](O)[C@H](O[C@@H]3O[C@H](CO)[C@@H](O)[C@H](O)[C@H]3O)[C@@H](C)O2)[C@@H](C)O1`, the Potency in test [17] was 0.335 µM (active); in test [2], 0.379 µM (active); in [19] it was 0.376 µM (active); in [7], 0.239 µM (active); in [11], 0.239 µM (active). In addition, the Potency entry in test [18], in test [3], in test [4], in test [5], in test [6] and in test [8] was “inactive” throughout. The Potency entry in [9], in [14], in [10], in [12] and in test [13] was “inactive” throughout.
Take `CCCCCCCCCC[N+](C)(CCCCCCCCCC)CCC[Si](OC)(OC)OC`: the Potency in [2] was 54.9 µM (active); in [5], 50.5 µM (active); in test [6], 43.6 µM (active); in test [7], 27.5 µM (active); in test [9], 43.6 µM (active); in test [14] it was 43.6 µM (active). The Potency in [15] was 27.5 µM (active); in test [10], 49 µM (active); in test [11] it was 27.5 µM (active); in test [12] it was 38.9 µM (active); in test [13], 43.6 µM (active). For the same molecule, the Potency entry in test [3] and in test [8] was “inactive” each time.
